Experimental findings from PubChem BioAssay (NCI) are described below.

Test systems include HCT-15 colon; HT29 colon; SNB-75 CNS; SNB-19 CNS; U251 CNS; PC-3 prostate; SK-MEL-5 melanoma; UACC-62 melanoma; SK-MEL-28 melanoma; SK-MEL-2 melanoma; EKVX NSCLC; SN12C renal; UO-31 renal; TK-10 renal; ACHN renal; CAKI-1 renal; A498 renal; CCRF-CEM leukemia; LOX IMVI melanoma; MOLT-4 leukemia.
Common to all, as to assay: NCI-60 one-dose screen, 48 h (100 = growth as untreated, 0 = no growth, -100 = all killed)
Common to all, as to details: 10 µM unless noted

About 83,000 compounds went through this panel and 20% of them were active in at least one assay; those are over-represented in the sample as a whole.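 In brief: 96-well plates, 48 h treatment, single concentration, percent growth endpoint.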 Unmarked numbers belong to inactive results. Calls of active or inactive are those of the source. Rule for the calls: active = growth percent below 10; inactive = the rest.

In the case of `CCCn1nc(-c2ccccc2)c2c(-c3ccccc3)onc2c1=O`, the growth in the assay on HCT-15 colon is 61.8%; with HT29 colon, 43.1%; in the assay on SNB-75 CNS it was 53%; in the assay with SNB-19 CNS it was 77.2%; in the assay on U251 CNS, 72.9%; in the assay on PC-3 prostate, 73%. The growth with SK-MEL-5 melanoma is 79.7%; in the assay on UACC-62 melanoma it was 53.8%; in the assay with SK-MEL-28 melanoma, 95.5%; in the assay with SK-MEL-2 melanoma, 57.8%; in the assay on EKVX NSCLC, 78.9%; in the assay with SN12C renal it was 82.1%. The growth is 68.8% with UO-31 renal; 106% with TK-10 renal; 94.1% with ACHN renal; 85.9% in the assay on CAKI-1 renal; 68.9% with A498 renal; 68.7% in the assay with CCRF-CEM leukemia.

With `Clc1cnc(Nc2ccc(OCCN3CCCC3)cc2)nc1NCc1ccco1`, the growth is 6.01% (active) in the assay on HCT-15 colon; 11.3% in the assay on HT29 colon; -3.83% (active) in the assay on SNB-75 CNS; 38.6% with SNB-19 CNS; 19.6% with U251 CNS; 28.7% with PC-3 prostate. The growth with SK-MEL-5 melanoma was 46.1%; with UACC-62 melanoma, 46.5%; with SK-MEL-28 melanoma, 51.7%; in the assay with SK-MEL-2 melanoma, -10.3% (active); in the assay with EKVX NSCLC, 25.2%; in the assay on SN12C renal it was 5.92% (active). Also, the growth in the assay with UO-31 renal is -3.47% (active); in the assay with TK-10 renal, 9.62% (active); in the assay with ACHN renal, -10.2% (active); in the assay with CAKI-1 renal, 10%; in the assay with A498 renal, 17.6%; in the assay with CCRF-CEM leukemia, 7.04% (active).

On to `Clc1ccc2c(NCCCN3CCN(c4nc(N5CCOCC5)nc5ccccc45)CC3)ccnc2c1`, for which the growth in the assay with HCT-15 colon was -32.8% (active); in the assay on HT29 colon, -19.2% (active); in the assay on SNB-75 CNS it was 89.4%; in the assay on SNB-19 CNS, 21.7%; in the assay with U251 CNS, -14.3% (active); with PC-3 prostate, 37.5%. Besides, the growth in the assay on SK-MEL-5 melanoma was -96.8% (active); in the assay on UACC-62 melanoma, -33.1% (active); in the assay with SK-MEL-28 melanoma it was -85% (active); in the assay with SK-MEL-2 melanoma, -5.64% (active); with EKVX NSCLC, 26.4%; in the assay with SN12C renal it was 45.9%. The growth is -85.9% (active) in the assay on UO-31 renal; -38% (active) in the assay on TK-10 renal; -29.1% (active) in the assay on ACHN renal; 15.3% in the assay on CAKI-1 renal; 71.2% in the assay with A498 renal; 4.4% (active) in the assay on CCRF-CEM leukemia.

On to `C=C1c2c(C)nn(-c3ccc(NC(C)=O)cc3)c2N(C)C23CC1C1(C)c4c(C)nn(-c5ccc(NC(C)=O)cc5)c4N(C)C(C)(CC12)C3` (configuration not stated), for which the growth was 11% in the assay on HCT-15 colon; 31.1% in the assay with HT29 colon; 99% in the assay on SNB-75 CNS; 43.6% in the assay on SNB-19 CNS; 33.3% in the assay with U251 CNS; 22.7% in the assay with PC-3 prostate. Besides, the growth is 19.1% in the assay on SK-MEL-5 melanoma; 37% in the assay on UACC-62 melanoma; 46.9% in the assay on SK-MEL-28 melanoma; 36.6% in the assay on SK-MEL-2 melanoma; 24.9% in the assay on EKVX NSCLC; 45.6% with SN12C renal. In addition, the growth is 24.2% in the assay with UO-31 renal; 37.3% with TK-10 renal; 19.4% with ACHN renal; 32.8% with CAKI-1 renal; 60.3% in the assay on A498 renal; 8.28% (active) in the assay with CCRF-CEM leukemia.

`C=C(C)[C@@H]1CC[C@]2(CN)CC[C@]3(C)[C@H](CC[C@@H]4[C@@]5(C)CCC(N)[C@@](C)(CO)[C@@H]5CC[C@]43C)[C@@H]12` (some centres not stated): the growth with HCT-15 colon was -47.6% (active); in the assay on HT29 colon it was -60.6% (active); in the assay with SNB-75 CNS, 75.6%; in the assay on SNB-19 CNS it was -10.5% (active); with U251 CNS it was -93.8% (active); in the assay on PC-3 prostate it was 6.4% (active). Also, the growth was -97.2% (active) in the assay on SK-MEL-5 melanoma; -79.6% (active) in the assay on UACC-62 melanoma; -94.2% (active) with SK-MEL-28 melanoma; -86.4% (active) in the assay with SK-MEL-2 melanoma; 21.3% with EKVX NSCLC; -69.3% (active) in the assay with SN12C renal. In addition, the growth was 65.8% in the assay on UO-31 renal; -86.3% (active) in the assay on TK-10 renal; -77.7% (active) with ACHN renal; -15.7% (active) in the assay on CAKI-1 renal; 81.4% with A498 renal; -44.8% (active) in the assay with CCRF-CEM leukemia.

For the molecule `Cc1cc(N(CCCNc2ccnc3cc(Cl)ccc23)Cc2ccccn2)nc(N2CCCC2)n1`, the growth in the assay with HCT-15 colon is 48.3%; in the assay on HT29 colon it was 44%; in the assay on SNB-75 CNS it was 75.4%; in the assay on SNB-19 CNS, 91.2%; with U251 CNS, 74.8%; with PC-3 prostate it was 50.5%. Besides, the growth in the assay on SK-MEL-5 melanoma is 65.6%; with UACC-62 melanoma, 95.1%; in the assay on SK-MEL-28 melanoma it was 88%; in the assay on SK-MEL-2 melanoma, 99.8%; in the assay with EKVX NSCLC, 76.3%; with SN12C renal, 64.4%. The growth is 53.8% in the assay on UO-31 renal; 136% in the assay on TK-10 renal; 93.5% in the assay with ACHN renal; 76.5% in the assay with CAKI-1 renal; 95.1% in the assay with A498 renal; 53.9% in the assay with CCRF-CEM leukemia.

With `Cc1cccc(-c2cc(O)c(C(=O)N3CCOCC3)s2)c1`, the growth with HCT-15 colon was 21.4%; with HT29 colon, 52.2%; in the assay with SNB-75 CNS, 33.5%; in the assay with SNB-19 CNS it was 31.5%; in the assay with U251 CNS it was 28.6%; in the assay on PC-3 prostate, 60.5%. Also, the growth is 26% in the assay on SK-MEL-5 melanoma; 33.2% with LOX IMVI melanoma; 56.9% in the assay on SK-MEL-28 melanoma; 28.5% with SK-MEL-2 melanoma; 58.6% with EKVX NSCLC; 49.1% with SN12C renal. Moreover, the growth was 58.3% in the assay with UO-31 renal; 61.7% with TK-10 renal; 60.6% with ACHN renal; 47.5% with CAKI-1 renal; 26.7% in the assay with A498 renal; 35.5% in the assay with CCRF-CEM leukemia. In addition, the growth with MOLT-4 leukemia is 21.6%.

Consider `COc1ccc(-c2cncnc2N)cc1OC`, for which the growth was 103% in the assay with HCT-15 colon; 111% with HT29 colon; 88.3% in the assay with SNB-75 CNS; 108% with SNB-19 CNS; 97.7% with U251 CNS; 90.6% with PC-3 prostate. For the same molecule, the growth in the assay on SK-MEL-5 melanoma is 106%; with UACC-62 melanoma it was 112%; with LOX IMVI melanoma, 98.6%; in the assay with SK-MEL-28 melanoma it was 106%; in the assay with SN12C renal, 109%; with UO-31 renal, 101%. In addition, the growth with TK-10 renal was 111%; in the assay with ACHN renal, 104%; with CAKI-1 renal, 101%; in the assay with A498 renal, 87.8%; with CCRF-CEM leukemia, 95.9%; in the assay on MOLT-4 leukemia, 105%.

Regarding `Cc1ccc(NSc2ccccc2[N+](=O)[O-])cc1`, the growth with HCT-15 colon is 27%; in the assay on HT29 colon, 5.05% (active); with SNB-75 CNS, 10.1%; in the assay on SNB-19 CNS it was 38.1%; with U251 CNS it was 21.1%; with PC-3 prostate it was 18%. The growth in the assay on SK-MEL-5 melanoma was 13.6%; with LOX IMVI melanoma, 35%; with SK-MEL-28 melanoma, 63.7%; in the assay on SK-MEL-2 melanoma it was 23.5%; in the assay on EKVX NSCLC, 50.1%; with SN12C renal, 40.3%. The growth is 33.1% with UO-31 renal; 51.7% with TK-10 renal; 50.4% in the assay on ACHN renal; 34.2% in the assay on CAKI-1 renal; 6.22% (active) in the assay on A498 renal; 12.4% in the assay on CCRF-CEM leukemia. Further, the growth in the assay with MOLT-4 leukemia is 29.5%.

Regarding `CC[C@]1(O)C[C@H]2CN(CCc3c([nH]c4ccccc34)[C@@](C(=O)OC)(c3cc4c(cc3OC)N(C=O)[C@H]3[C@@](O)(C(=O)OC)[C@H](OC(C)=O)[C@]5(CC)C=CCN6CC[C@]43[C@@H]65)C2)C1`, the growth was 10.9% with HCT-15 colon; -3.03% (active) in the assay with HT29 colon; 15.7% in the assay with SNB-75 CNS; 10.1% with SNB-19 CNS; 24.2% in the assay on U251 CNS; 18.3% in the assay on PC-3 prostate. Further, the growth is -73.5% (active) in the assay with SK-MEL-5 melanoma; 23.9% in the assay on UACC-62 melanoma; 28.8% in the assay on LOX IMVI melanoma; 58% in the assay with SK-MEL-2 melanoma; 27.1% in the assay with EKVX NSCLC; 39.9% in the assay on SN12C renal. Moreover, the growth is 28.6% in the assay on UO-31 renal; 60.8% with TK-10 renal; 36.3% with ACHN renal; 26.5% in the assay on CAKI-1 renal; 5.75% (active) in the assay on CCRF-CEM leukemia; 5.04% (active) with MOLT-4 leukemia.
